Screening results: PubChem BioAssay, several laboratories
PP5 primary: PP5 phosphatase inhibitors, primary screen, biochemical, fluorescence | inhibition, % at 6.7 µM | purified PP5c, OMFP substrate fluorescence | Serine/threonine-protein phosphatase 5 (Homo sapiens), P53041 | 320,000 tested, 0.18% active;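 active = inhibition above the campaign's mean inhibition across all tested compounds plus 3 SD, cut at about 9.5% in these data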;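 note: 0% = DMSO only and 100% = 100 µM cantharidin control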
Target sequence (P53041 whole entry, looked up): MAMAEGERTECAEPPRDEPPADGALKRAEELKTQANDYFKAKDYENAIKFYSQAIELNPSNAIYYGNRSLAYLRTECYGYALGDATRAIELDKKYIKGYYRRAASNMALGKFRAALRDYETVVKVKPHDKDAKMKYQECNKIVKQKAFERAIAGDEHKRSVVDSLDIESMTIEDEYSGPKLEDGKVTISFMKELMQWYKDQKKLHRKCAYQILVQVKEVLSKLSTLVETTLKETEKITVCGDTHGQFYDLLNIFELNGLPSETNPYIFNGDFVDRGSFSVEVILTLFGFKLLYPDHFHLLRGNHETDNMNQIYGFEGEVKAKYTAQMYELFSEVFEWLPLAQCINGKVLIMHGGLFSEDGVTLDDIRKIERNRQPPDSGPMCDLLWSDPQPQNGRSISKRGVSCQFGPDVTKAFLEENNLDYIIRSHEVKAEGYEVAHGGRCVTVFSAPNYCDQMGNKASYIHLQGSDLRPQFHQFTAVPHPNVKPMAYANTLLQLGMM
PP1 counter: PP1-alpha phosphatase inhibitors, primary screen, counter-screen for PP5 inhibitor project, biochemical, fluorescence, OMFP substrate, single point; Serine/threonine-protein phosphatase PP1-alpha catalytic subunit (Homo sapiens), P62136; purified PP1alpha; inhibition, % at 6.7 µM; 320,000 tested, 0.9% active; AID 2235, 2010;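 active = inhibition above the mean inhibition of all tested compounds plus 3 SD, computed separately for each screening campaign, cut at about 15% in these data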
STK33 inh: inhibitors of purified STK33 kinase, primary screen, biochemical, ADP-Glo luminescence, homogeneous, cell-free; Serine/threonine-protein kinase 33 (Homo sapiens), Q9BYT3; MBP phosphorylation; inhibition, % at 10 µM; 320,000 tested, 0.073% active; AID 2661, 2010;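 active = inhibition at or above 25%, using the most active replicate where run in duplicate; inactive = inhibition below 25%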
Dyrk1A ADPGlo: rat Dyrk1A kinase inhibitors, primary screen, biochemical, single point, plate reader; Dual specificity tyrosine-phosphorylation-regulated kinase 1A (Rattus norvegicus), Q63470; ADP-Glo luminescence, NFATc1 peptide; inhibition, % at 12.5 µM; 310,000 tested, 0.43% active; in the data active = inhibition above about 50%;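 note: plate controls were vehicle with enzyme for no effect and no enzyme for full effect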
HIF activator: HIF pathway transcriptional activators, primary screen, cell-based, U2OS HRE-luciferase, luminescence | activation, % at 7.5 µM (by protocol) | U2OS HRE-luciferase reporter; normalized: DMSO 0%, desferrioxamine 100% | 300,000 tested, 0.32% active;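 active = mean activation of at least 10% of the iron chelator positive control signal, with at least half of replicates also reaching 10%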
Numbers without * were called inactive; · = no result given. In the library only some 1.5% were active in any assay of this set; here they are far more common.

SMILES	PP5 primary	PP1 counter	STK33 inh	Dyrk1A ADPGlo	HIF activator
Cc1ccc(-c2nnn(CC(=O)Nc3ccc(S(=O)(=O)N4CCC(C)CC4)cc3)n2)cc1	3.0	15.6*	-0.4	4.6	-1.4
COc1ccc(/C=N\NC(=O)c2ccc(F)cc2)cc1COc1cc(F)ccc1[N+](=O)[O-]	·	·	-0.6	·	-0.2
Fc1ccc(C2CC(c3ccco3)=NN2c2ccccc2)cc1 (stereo not drawn)	1.7	2.6	1.6	0.2	-0.6
NC(=O)c1cccc2c1-c1ccccc1/C2=N/NC(N)=S	3.6	1.2	5.1	3.5	-0.6
CCc1ccc2c(c1)C(=O)C(=O)N2CC(=O)Nc1ccc(NC(=O)c2ccccn2)cc1	3.2	15.9*	-1.4	-0.1	-0.2
CCc1nc(N2CCN(S(=O)(=O)c3ccc(Br)cc3)CC2)c2c(C)c(C)sc2n1	1.7	1.7	-4.0	-3.7	-0.4
CC1(C)CC(=O)C(CC2C(=O)CC(C)(C)CC2=O)C(=O)C1	0.9	-1.1	-1.1	-1.6	54.4*
Nc1c(N(CCC2=CCCCC2)C(=O)c2ccco2)c(=O)[nH]c(=O)n1Cc1ccccc1	0.6	4.0	-0.6	13.4	-0.1
C=CCn1c(C)cc(C2=NNC(=Nc3ccc(C)cc3)SC2)c1C	-0.6	7.8	-0.7	-5.1	0.1
O=C(O)c1ccc(NC(=O)c2cccc(C(=O)Nc3ccc(C(=O)O)cc3)n2)cc1	-1.4	-2.1	33.9*	38.4	0.4
CC(Sc1n[nH]c(N)n1)C(=O)NC1CCCCC1C (stereo not drawn)	0.6	1.1	0.1	·	-0.4
O=C(O)c1ccc(N=Cc2c(O)ccc3oc4c(c23)CCCC4)cc1	2.7	-0.5	45.8*	·	·
Cc1ccc2c(c1)C1NC(=S)NC(C)(O2)C1C(=O)Nc1ccc(Cl)cc1 (stereo not drawn)	2.1	1.9	0.9	-7.8	51.4*
CCOc1cc(/C=C(\C#N)c2[nH]nc(N)c2C#N)ccc1O	3.9	-2.8	34.9*	-2.5	-0.5
O=C(O)c1ccc2cccc(O)c2n1	-0.1	0.0	-1.0	13.0	40.3*
C=C(C)C(=O)Nc1cccc(C2=NOC3(C2)C[C@@H](C(N)=O)N(C(=O)c2cc([N+](=O)[O-])cc([N+](=O)[O-])c2)C3)c1 (stereo partly drawn)	4.9	2.8	0.7	-2.1	-3.3
O=S(=O)(Cc1cc(NCc2ccccc2)nc(-c2ccncc2)n1)c1ccccc1	2.6	-0.9	-0.9	-8.1	0.0
CCN(CC)CCC(=O)Nc1cccc2c1C(=O)c1ccccc1C2=O	-0.1	-0.9	12.5	26.6	26.3*
CCOc1ccc(NC(=O)COc2ccc(-n3cnnn3)cc2)cc1	2.8	-4.7	-1.1	·	·
CC(=O)Nc1ccc(NC(=O)C(C)OC(=O)C23CC4CC(CC(Cl)(C4)C2)C3)cc1 (stereo not drawn)	·	·	-1.2	·	·
CCOC(=O)CN1C(=N)N(c2nc(NC(C)C)nc(NC(C)C)n2)CC1=O	0.1	-4.9	-1.3	5.1	11.5*
CC(=O)Nc1nc(NC(=O)/C=C/c2ccccc2)n(-c2ccccc2)n1	1.5	2.4	1.5	·	10.4*
COc1ccc2nc(-c3ccc(N)cc3)[nH]c2c1	1.6	-4.0	2.3	-2.9	-2.3
COCCNC(=O)/C(C#N)=C/c1cc(Br)c(O)c(OC)c1	0.0	-0.3	2.2	12.8	0.0
Cc1ccc(/C=N\Nc2nc3ccc(Cl)cc3[nH]2)o1	3.0	3.8	6.5	33.8	12.6*
SMILES	PP5 primary	PP1 counter	STK33 inh	Dyrk1A ADPGlo	HIF activator
S=C(c1cn(CCOc2cccc3ccccc23)c2ccccc12)N1CCCC1	1.7	23.7*	-2.5	-1.9	-0.3
C/C(=N\NC(=O)c1cc(-c2cccnc2)nc2ccccc12)c1ccc(O)cc1O	2.8	2.7	-0.2	3.5	35.5*
CN(C)/C=C1\C(=O)Nc2ccccc21	1.2	1.5	-0.8	11.2	0.4
CCN(CC)c1ccc(/C=N/NC(=O)c2ccco2)c(O)c1	2.4	-4.1	-1.0	-5.3	78.3*
O=C1c2ccccc2C(=O)c2[nH]c(=O)[nH]c21	-0.1	2.6	4.6	18.7	1.4
Cc1sc(NC(=O)Cc2ccc3c(c2)OCO3)nc1-c1ccc2c(c1)CCN2C(=O)c1cccc(F)c1	1.2	9.2	·	2.4	-1.7
